According to PubChem BioAssay AID435003 (Sanford-Burnham Center for Chemical Genomics, 2010):
The campaign covered roughly 330,000 compounds. About 1,700 (0.52%) were called active. This is one part of a sample in which actives are shown more often than they occur. Values without a mark were called inactive. No stated cut-off is given here; in the data, active means inhibition above about 50%; inactive means the rest.

Assay: lowers stimulated NF-kB reporter luminescence – cell-based, uHTS, TCR NF-kB activation inhibitor project, primary screen (AID 435003)
Settings: at 4 µM, hits give high values; NF-kB luciferase reporter unless noted

Row | SMILES | inhibition
1 | CCOc1ccc(-c2cc(C)[n+](CCN(CC)CC)c(-c3ccc(OCC)cc3)c2)cc1 | 72.8% (active)
2 | C[C@]12CCC3C(CC[C@H]4C[C@@H](O)CC[C@]34C)C1C[C@@H](O)[C@H]2O (stereo not given in full) | -3.46%
3 | CN1CCN(/N=C/c2c[nH]c3ccccc23)CC1 | -15.1%
4 | c1ccc(C2NCc3ccccc3-n3cccc32)cc1 (stereo not given) | 10.4%
5 | C[C@]12CCC3C(CC[C@H]4C[C@@H](O)CC[C@]34C)C1CC[C@@H]2O (stereo not given in full) | 10.7%
6 | O=C(CCNS(=O)(=O)c1ccccc1)Nc1ccc(Cl)cc1C(=O)c1ccccc1 | -5.78%
7 | Cc1cc(N2C(=O)C3CCCN3C2c2ccc(Cl)c(Cl)c2)no1 (stereo not given) | -12.8%
8 | O=C(c1cc2nc(-c3ccccc3)cc(-c3ccccc3)n2n1)N1CCC2(CC1)OCCO2 | -2.97%
9 | CCCCCCCCCCCCn1ccc(=N)cc1 | 94.2% (active)
10 | C[C@]12CC[C@H](O)C[C@H]1CC[C@@H]1C2CC[C@]2(C)[C@@H](C3=CC(=O)OC3)[C@@H](O)C[C@]12O (stereo not given in full) | 79.5% [Jurkat, PMA/ionomycin-induced NF-kB luciferase reporter] (active)
11 | COc1ccc(N2C(=O)/C(=C/c3ccco3)C(=O)NC2=S)cc1 | 1.64%
12 | COc1ccccc1C1=NCc2nnc(CSC)n2-c2ccc(Cl)cc21 | -5.97%
13 | CCN(CC)P(=O)(Oc1cccc(C)c1)N(CC)CC | 4.24%
14 | CN1CCc2cc3c(cc2[C@H]1[C@@H]1OC(=O)c2c1ccc1c2OCO1)OCO3 | 5.76% [Jurkat, PMA/ionomycin-induced NF-kB luciferase reporter]
15 | Cc1nn(Cc2ccccc2Cl)c(Cl)c1C(=O)OC(C(=O)NC(N)=O)C(C)C (stereo not given) | 11.3%
16 | CCOC(=O)C1(Cc2ccc(Cl)cc2)CCN(C(C)CCn2cccn2)CC1 (stereo not given) | -3.65%
17 | Cc1cc2ccccn2c1C(C[N+](=O)[O-])c1c(F)cccc1Cl (stereo not given) | 71.3% (active)
18 | O=C(NCC(c1cccnc1)N1CCN(c2ccccc2)CC1)Oc1ccccc1 (stereo not given) | 10.4%
19 | COC(=O)[C@@H]1C(OC(=O)c2ccccc2)CC2CCC1N2C (stereo not given in full) | -16.7%
20 | CNC(=O)O/N=C(\N)Cc1csc2ccc(Cl)cc12 | -0.793%
